Values joined by “and” are separate entries in the source; they are usually repeats but may differ in a detail not shown here. Equal values may be shown once.

The test can be described thus: qHTS profiling for inhibitors of Plasmodium falciparum (3D7) proliferation (AID 743322).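 Note: infected erythrocytes exposed to compound for 72 h before lysis; 100% = DMSO vehicle wells and 0% = 0.29 µM artemisinin.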 Particulars: P. falciparum 3D7 proliferation; at 28.7 µM (top of the series). In a few lines:
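Erythrocytes infected with P. falciparum (0.3% parasitemia, 2.5% hematocrit) incubated with compounds 72 h at 37 C, 5% CO2. Lysis with saponin/Triton buffer containing SYBR Green I, overnight at room temperature in the dark; DNA fluorescence (485/535 nm) normalised to 0.29 uM artemisinin and DMSO.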

With `O=P1(N(CCCl)CCCl)NCCCO1` (stereo unspecified), the remaining parasite growth % (stronger effect = lower value) was 108% and 105%.

(Values after PubChem BioAssay (NCATS).)
